# High-throughput results (PubChem BioAssay)
# HPGD block: HPGD (human) dehydrogenase inhibition; hit rate 4.3% among 150,000; purified HPGD, NADH fluorescence kinetic, PGE2 substrate; Potency, µM, for the others: at the top dose activity change, negative = inhibition, actives largely listed as inhibitors; also: % is scaled to controls: 0 for no effect and ±100 for the full control effect
# Target sequence (P15428 whole entry, looked up): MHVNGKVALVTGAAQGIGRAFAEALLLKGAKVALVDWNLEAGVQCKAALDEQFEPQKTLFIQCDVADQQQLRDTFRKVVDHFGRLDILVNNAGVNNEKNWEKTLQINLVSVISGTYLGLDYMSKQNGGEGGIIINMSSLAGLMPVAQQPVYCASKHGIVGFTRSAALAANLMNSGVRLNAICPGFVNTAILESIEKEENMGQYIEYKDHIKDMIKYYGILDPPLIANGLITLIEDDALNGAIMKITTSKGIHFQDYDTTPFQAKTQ
#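 NADH formation kinetics: reaction with 30 uM PGE2 and 1 mM NAD+ (final), 20 nM enzyme, Tris-HCl pH 8 with Tween 20, after 15 min compound preincubation at room temperature. Fluorescence change, last versus first of five reads.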
# LMNA splice mod: changes lamin A minigene splicing in HeLa cells; Potency, µM (titrated, usually from 46.1 µM), for inactives: at the top dose ratio change, negative = inhibition, hits mostly inhibitors; HeLa LMNA splicing GFP/RFP minigene ratio, 48 h; hit rate 0.01% among 200,000; active = well fitted inhibition curve with a large enough effect in the signal ratio, with a control signal flat, not every such curve was filed as active; inconclusive = small, poorly fitted or top-dose-only effect, or effect the other way, or a change in a side signal; the % refers to the signal ratio; also: % is scaled to controls: 0 for no effect and ±100 for the full control effect
#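 S3 HeLa cells stably expressing lamin A-EGFP splicing minigene plus DsRed2, 600 cells/well, 48 h compound exposure at 37C. Laser-scanning cytometry; analysed as GFP (500-530 nm)/RFP (575-640 nm) total intensity ratio; 0.5% DMSO vehicle.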
# ALDH1A1 block: ALDH1A1 (human) enzyme inhibition; AID 1030; hit rate 7.3% among 220,000; Potency, µM (doses to about 75.3 µM), for inactives: top-dose activity, negative = inhibition, actives largely listed as inhibitors; Purified ALDH1A1, NADH fluorescence, propionaldehyde substrate; P00352;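 also: plate controls were no enzyme wells and a reference inhibitor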
# HTT aggregate: reduces HttQ103-GFP aggregates in PC12 cells | hit rate 1.1% among 220,000 | Potency, µM (highest dose often 46.1 µM), without a hit: at the highest dose activity change, negative = inhibition, most hits filed as inhibitors | PC12 HttQ103-GFP aggregates, Acumen cytometry, 40 h; active = well fitted curve in the direction sought with a large enough effect; inconclusive = small, poorly fitted or top-dose-only effect, or another doubt; inactive = no such curve, though single readings can be large; an effect the other way counts as inactive or inconclusive; also: % is scaled to controls: 0 for no effect and ±100 for the full control effect; nearly all actives have a fitted effect of over 60% in size
#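 Ecdysone-promoter PC12 model expressing HTT exon 1 Q103 fused to GFP, induced by tebufenozide at 100 nM final. Compounds titrated; aggregates sized 1–25 µm scored on a 488 nm laser cytometer.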
# HTT cytoprotect: protects HTT-Q103 PC12 cells, measured by ATP; Potency, µM (titrated, usually from 56.4 µM), for inactives: cytoprotection (ATP increase), actives largely listed as activators; hit rate 0.14% among 230,000; PC12 HTT-Q103 induced, cytoprotection, ATP luminescence, 40 h; AID 1471; active = well fitted curve in the direction sought with a large enough effect; inconclusive = small, poorly fitted or top-dose-only effect, or another doubt; inactive = no such curve, though single readings can be large; an effect the other way counts as inactive or inconclusive; also: % of control where 0% means no effect; nearly all actives have a fitted effect of over 45% in size
#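 ATP quantification (ATPlite) reports survival of PC12 cells in which tebufenozide, 100 nM final, switches on Htt exon 1 with 103 glutamines linked to GFP; compounds are titrated.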
# * = called active by the depositor; u = inconclusive; x = not tested or not shown; [ ] = another dose, or the depositor's remark. Sampled rows, rich in hits. Any-hit rate of the full collection: about 8.8%. Unless noted, calls follow the shape of the dose curve; as a rule, active = well fitted inhibition curve with a large enough effect (not every such curve was filed as active); inconclusive = small, poorly fitted or top-dose-only effect, or another doubt; inactive = no such curve, though single readings can be large or run the other way. Potency is read from the fitted curve at half-maximal effect.
SMILES,HPGD block,LMNA splice mod,ALDH1A1 block,HTT aggregate,HTT cytoprotect
O=C(CCn1c(=O)c2cccn2c2ccc(F)cc21)NCc1ccccc1F,x,21%[46 µM],x,x,x
COc1ccccc1CCc1nnc(CCC(=O)N(C)Cc2cccc3ncccc23)o1,x,-1%[46 µM],6%,14%[9.22 µM],12%[10 µM]
Cc1ccc(OCC(=O)N/N=C/c2ccco2)cc1,-24%,16%,28µM*,15%[9.22 µM],-17%
Cc1ccc(CNC(=O)CCCOc2cc(=O)n(C)c3ccccc23)o1,-23%,-17%,20µM*,u,-10%[10 µM]
Cc1ccsc1/C=C(\C#N)C(=O)NC1CCS(=O)(=O)C1 (stereo unspecified),x,-13%[46 µM],-10%,19%,5%[10 µM]
O=[N+]([O-])c1ccc(/C=N/n2c(COc3ccccc3)n[nH]c2=S)cc1,5µM*,4%,28µM*,8%,0%
CSc1cccc(NCc2ccc([N+](=O)[O-])cc2)c1,x,4%[46 µM],35µM*,x,x
Cc1ccc(S(=O)(=O)N2CCN(C(=O)N3CCOCC3)C2c2ccc(N(C)C)cc2)cc1 (stereo unspecified),-16%,-7%,0.63µM*,-5%,16%[10 µM]
CCOc1ccc(NC(=S)Nc2cc(-c3ccccc3)[nH]n2)cc1,-15%,8%,13µM*,2%,-57%
CCC1=NNc2cccc3c(OC)ccc1c23,14µM*,8%,u,0%[9.22 µM],-2%
C=CCN1C(=O)C(O)(CC(=O)c2ccccc2)c2ccccc21 (stereo unspecified),-2%,-1%,3.5µM*,-12%[9.22 µM],-15%
O=C(N/N=C/c1ccc(N2CCCCC2)o1)c1ccccc1[N+](=O)[O-],10µM*,-1%,u,u,x
Cc1ccc(S(=O)(=O)Oc2ccc(/C=C(/NC(=O)c3ccccc3)C(=O)NCCC(=O)O)cc2)cc1,x,10%[46 µM],2.5µM*,12%[9.22 µM],-7%[10 µM]
CCCCOc1ccc(C(=O)N2CCCC2C(=O)O)cc1 (stereo unspecified),-18%,5%,-1%,-41%,-21%[10 µM]
O=C(N1CCCCC1)N1CCN(S(=O)(=O)c2ccc(Cl)cc2)CC1,x,u,2%,3%[9.22 µM],9%[10 µM]
O=C(CSc1c2c(nc3ccc(Cl)cc13)CCCC2)N1CCN(C(=O)c2ccco2)CC1,x,x,x,x,20µM*
O=C(NCC(=O)N(Cc1ccccc1)C(C(=O)NC1CCCC1)c1ccncc1)c1ccco1 (stereo unspecified),-13%,u,u,4%,1%[1.9 µM]
Cc1csc(NC(=O)CSc2nnc(NC(=O)COc3ccccc3)s2)n1,-4%,3%,7%,-4%,2%[10 µM]
CC(C)c1nn2c(=O)cc(COC(=O)c3cccc(NC(=O)COc4ccc(F)cc4)c3)nc2s1,x,1%[46 µM],x,x,x
C=CC[n+]1c(/C=C2\C=Cc3cc(C)ccc3N2CC)ccc2ccccc21,x,u,u,3.2µM*,-125%
Cc1ccc(/C=C2\SC(=S)N(CC3CCCO3)C2=O)o1 (stereo unspecified),x,x,x,-2%[9.22 µM],-25%[10 µM]
Cc1onc(-c2ccccc2)c1C(=O)NC(=S)Nc1sc2c(c1C#N)CCC(C)C2 (stereo unspecified),-29%,2%,2.2µM*,15%,-15%[10 µM]
COc1ccc([N+](=O)[O-])cc1COc1cc(C)cc2oc(=O)cc(-c3ccccc3)c12,-23%,u,2µM*,11%,-43%
O=S(=O)(Nc1ccc(Cl)cn1)c1cccc(S(=O)(=O)c2ccccc2)c1,x,x,20µM*,-3%[9.22 µM],1%[10 µM]
N#CC1=C(Nc2ccccc2)SC=C(c2ccccc2)N=C1N1CCOCC1,-18%,7%,25µM*,8%,-75%
C#CCn1cnc2c(cnn2-c2ccc(C)c(C)c2)c1=O,-16%,-5%,14µM*,-26%,-24%
O=C(NC(Cc1c[nH]c2ccccc12)c1nnc2n1CCCCC2)c1ccccc1 (stereo unspecified),-5%,4%,3%,-3%,-6%
c1ccc(OCCCCN2CCOCC2)cc1,-10%,13%,4%,5%,-1%
COc1ccc(-c2csc(Nc3ccccc3)[n+]2Cc2ccccc2)cc1,x,-25%[46 µM],u,-31%,-54%
O=C(CSc1cccc[n+]1[O-])NCC1CCCCC1,x,x,1%,-7%,7%
